mcGAS MS inh – blocks mouse cGAS cGAMP production; Q8C6L5; recombinant mouse cGAS, cGAMP by RapidFire MS; inhibition, % at 12.5 µM; 130,000 tested, 0.18% active;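 active = inhibition of cGAS enzyme activity at or above 60%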;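 note: enzyme stimulated by 45 bp dsDNA with ATP and GTP substrates; cGAMP share of summed cGAMP plus half ATP and half GTP signals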
* = called active by the depositor. The sample as a whole holds a higher share of hits than the screen did.

SMILES	mcGAS MS inh
CNC(C)c1nc2ccccc2c(=O)n1-c1cccc(C)c1 (centres undefined)	-7
NCCc1cccc(CN2C[C@@H]3[C@H](C2)[C@H]2CC[C@@H]3O2)c1	-4
CC(C)n1c(Cl)nnc1-c1ccccc1	-1
NC(=O)c1cc(CBr)on1	13
c1ccc(CN2CC3CCCC(C2)N3)cc1	-9
O=C(c1ccccc1)[C@H]1N[C@@H]1c1ccc(Br)cc1	-4
CC[C@@]1(O)C[C@H](O[C@H]2C[C@H](N(C)C)[C@H](O)[C@H](C)O2)c2c(cc3c(c2O)C(=O)c2c(O)cccc2C3=O)[C@H]1C(=O)OC	98*
NC(=S)N/N=C\c1coc2ccccc2c1=O	95*
Clc1ccc(Cn2ccnc2)cc1Cl	4
CC[C@@]1(O)C[C@H](O[C@H]2C[C@H](N(C)C)[C@H](O)[C@H](C)O2)c2c(cc3c(c2O)C(=O)c2c(O)ccc(O)c2C3=O)[C@H]1C(=O)OC	97*
CC[C@@]1(O)C[C@H](O)c2c(cc3c(c2O)C(=O)c2c(O)ccc(O)c2C3=O)[C@H]1C(=O)OC	-9
CC1[C@H](C)OC(=O)CC(O)CC(O)CC(O)CCC(O)C(O)C[C@]2(O)CC(O)C(C(=O)O)C(CC(OC3O[C@H](C)[C@@H](O)[C@H](N)[C@@H]3O)C=C/C=C/C=C/C=C/CC/C=C/C=C/[C@H](C)[C@H]1O)O2 (some centres undefined)	2
CCc1ccccc1NC(=O)c1cccn(Cc2ccc(Cl)cc2)c1=O	-3
Cc1c[nH]c(CN2C[C@H]3C[C@H](O)[C@@H](O)C[C@H]3C2)c(C)c1=O	-12
COc1ccccc1[C@H]1CN(C(=O)c2cc(C)c[nH]2)[C@@H]2C3CCN(CC3)[C@H]12	-25

Assay outcomes as filed in PubChem BioAssay.
